Data on 39 sequences can be found in PMC5700166.

For this assay, the target named is T1, GST-Nv-NF-kB (Ser allele) (Nematostella vectensis, UniProt A7UNT2 2-411).
T1 sequence: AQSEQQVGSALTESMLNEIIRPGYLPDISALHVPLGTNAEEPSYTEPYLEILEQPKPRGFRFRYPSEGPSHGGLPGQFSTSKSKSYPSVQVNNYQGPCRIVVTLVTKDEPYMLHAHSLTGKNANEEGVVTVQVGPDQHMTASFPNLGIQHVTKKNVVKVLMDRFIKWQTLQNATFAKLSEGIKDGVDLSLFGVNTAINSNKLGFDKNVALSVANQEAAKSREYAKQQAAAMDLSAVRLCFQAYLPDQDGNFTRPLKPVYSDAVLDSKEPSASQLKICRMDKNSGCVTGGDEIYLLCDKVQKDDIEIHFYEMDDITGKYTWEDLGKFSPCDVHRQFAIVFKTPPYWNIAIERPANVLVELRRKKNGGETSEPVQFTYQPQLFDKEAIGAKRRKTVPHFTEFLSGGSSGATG
Kind of assay: protein-binding microarray (PBM); PBM: ~300 nM protein, 6 mM HEPES pH 7.8, 80 mM KCl, 0.5 mM EDTA, 0.5 mM EGTA, 6% glycerol, 35 ng/ul poly-dIdC, 1% milk, 1 h, room temperature; Ap Aiptasia and Nv Nematostella (sea anemones) / Co Capsaspora / Aq Amphimedon (sponge) / Dm Drosophila / Hu human; RHD is the Rel homology domain; high values mean tight binding. The settings on record: dsDNA, one strand shown.
On to “CCGATTAACATCATGGTGGTACCTGATGTTAATCGGGTCTTGATTCGCTTGACGCTGCTG”, for which the binding signal came to 1.05 z-score.
In the case of “CCGATTAACATCAGGTACTTCCATGATGTTAATCGGGTCTTGATTCGCTTGACGCTGCTG”, the binding signal was 5.91 z-score.
Take “CCGATTAACATCAGGGGGTACCCTGATGTTAATCGGGTCTTGATTCGCTTGACGCTGCTG”: the binding signal came out at 4.11 z-score.
With “CCGATTAACATCACACACCCCCCTGATGTTAATCGGGTCTTGATTCGCTTGACGCTGCTG” the figure was 3.65 z-score; with “CCGATTAACATCAGGACCGTCCCTGATGTTAATCGGGTCTTGATTCGCTTGACGCTGCTG”, 1.36 z-score.
With “CCGATTAACATCAATTCCCAAGGTGATGTTAATCGGGTCTTGATTCGCTTGACGCTGCTG” the figure was 2.02 z-score; with “CCGATTAACATCAAATATACCCCTGATGTTAATCGGGTCTTGATTCGCTTGACGCTGCTG”, 2.88 z-score.
With “CCGATTAACATCAAACTTTCCCATGATGTTAATCGGGTCTTGATTCGCTTGACGCTGCTG” the figure was 4.64 z-score; with “CCGATTAACATCATTGTCCCTTCTGATGTTAATCGGGTCTTGATTCGCTTGACGCTGCTG”, 3.35 z-score; with “CCGATTAACATCACAGGGAATTCTGATGTTAATCGGGTCTTGATTCGCTTGACGCTGCTG”, 4.96 z-score.
Take “CCGATTAACATCAAATGGGAATTTGATGTTAATCGGGTCTTGATTCGCTTGACGCTGCTG”: the binding signal was found to be 4.87 z-score.
With “CCGATTAACATCACGTAAATCCCTGATGTTAATCGGGTCTTGATTCGCTTGACGCTGCTG” the figure was 2.27 z-score; with “CCGATTAACATCAGGATATTCCCTGATGTTAATCGGGTCTTGATTCGCTTGACGCTGCTG”, 4.19 z-score; with “CCGATTAACATCAAGAGTTTCCCTGATGTTAATCGGGTCTTGATTCGCTTGACGCTGCTG”, 4.9 z-score.
With “CCGATTAACATCAGGAAAAACCCTGATGTTAATCGGGTCTTGATTCGCTTGACGCTGCTG” the figure was 3.96 z-score; with “CCGATTAACATCACGGACTCCCCTGATGTTAATCGGGTCTTGATTCGCTTGACGCTGCTG”, 4.46 z-score; with “CCGATTAACATCAAAATTCCACCTGATGTTAATCGGGTCTTGATTCGCTTGACGCTGCTG”, 3.38 z-score.
With “CCGATTAACATCACATCTTTCCCTGATGTTAATCGGGTCTTGATTCGCTTGACGCTGCTG” the figure was 4.65 z-score; with “CCGATTAACATCACGGAGTTCCCTGATGTTAATCGGGTCTTGATTCGCTTGACGCTGCTG”, 1.77 z-score; with “CCGATTAACATCAGGAGGCCCCCTGATGTTAATCGGGTCTTGATTCGCTTGACGCTGCTG”, 1.79 z-score.
As to “CCGATTAACATCAGGGAACTCCATGATGTTAATCGGGTCTTGATTCGCTTGACGCTGCTG”, the binding signal is 1.24 z-score.
With “CCGATTAACATCACAAACGGGGCTGATGTTAATCGGGTCTTGATTCGCTTGACGCTGCTG” the figure was 1.73 z-score; with “CCGATTAACATCAAAGAAATCCCTGATGTTAATCGGGTCTTGATTCGCTTGACGCTGCTG”, 4.02 z-score.
With “CCGATTAACATCAACTTTCCCAGTGATGTTAATCGGGTCTTGATTCGCTTGACGCTGCTG” the figure was 1.7 z-score; with “CCGATTAACATCACATATACCCCTGATGTTAATCGGGTCTTGATTCGCTTGACGCTGCTG”, 1.38 z-score; with “CCGATTAACATCACTTTTTCCCATGATGTTAATCGGGTCTTGATTCGCTTGACGCTGCTG”, 4.35 z-score.
Regarding “CCGATTAACATCAGGGAAATAACTGATGTTAATCGGGTCTTGATTCGCTTGACGCTGCTG”, the binding signal turned out to be 4.37 z-score.
“CCGATTAACATCAAAGCATTCCCTGATGTTAATCGGGTCTTGATTCGCTTGACGCTGCTG”: the binding signal came to 2.52 z-score.
With “CCGATTAACATCAGGCACCCCCCTGATGTTAATCGGGTCTTGATTCGCTTGACGCTGCTG” the figure was 3.18 z-score; with “CCGATTAACATCAGGGAGTTACCTGATGTTAATCGGGTCTTGATTCGCTTGACGCTGCTG”, 3.21 z-score; with “CCGATTAACATCAAGGAAAAACCTGATGTTAATCGGGTCTTGATTCGCTTGACGCTGCTG”, 1.47 z-score.
Sequence “CCGATTAACATCAAATGACCCCCTGATGTTAATCGGGTCTTGATTCGCTTGACGCTGCTG” gave a binding signal of 2.69 z-score.
In turn, “CCGATTAACATCAGATTCTCCCCTGATGTTAATCGGGTCTTGATTCGCTTGACGCTGCTG” returned a binding signal of 6.01 z-score.
For the sequence “CCGATTAACATCAGGGGACTATATGATGTTAATCGGGTCTTGATTCGCTTGACGCTGCTG”, the binding signal was found to be 4.77 z-score.
With “CCGATTAACATCATGGGAAAAAATGATGTTAATCGGGTCTTGATTCGCTTGACGCTGCTG” the figure was 5.03 z-score; with “CCGATTAACATCACATACTCCCCTGATGTTAATCGGGTCTTGATTCGCTTGACGCTGCTG”, 4.25 z-score; with “CCGATTAACATCAAGTTTACCCCTGATGTTAATCGGGTCTTGATTCGCTTGACGCTGCTG”, 3.57 z-score.
Take “CCGATTAACATCAGGGAACAACCTGATGTTAATCGGGTCTTGATTCGCTTGACGCTGCTG”: the binding signal was found to be 1.65 z-score.
Take “CCGATTAACATCAGGGGGTTACATGATGTTAATCGGGTCTTGATTCGCTTGACGCTGCTG”: the binding signal amounted to 4.94 z-score.
